In the library only some 4.2% were active in any assay of this set; here they are far more common.
Mito fusion act: blocks mitochondrial division or promotes mitochondrial fusion; AID 485298; hit rate 0.23% among 320,000; Potency, µM (titrated, usually from 46.1 µM), for inactives: at the top dose growth rescue (activation), most hits filed as activators; S. cerevisiae fusion-defective mutant growth rescue, CellTiterGlo 48 h; also: % of control where 0% means no effect; nearly all actives have a fitted effect of over 45% in size
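Compounds are tested for their ability to restore growth of mitochondrial fusion-defective yeast strains at non-permissive 37C in YPEG medium over 48 hours. Viability is quantified by luciferase luminescence.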
Integrin act MD: activates integrin-mediated alleviation for muscular dystrophy. hit rate 0.064% among 350,000. AID 624291. Potency, µM (top dose mostly 38.3 µM), for inactives: at the highest dose activation, hits mostly activators. alpha7betagal myoblasts, beta-gal FDG fluorescence, 48 h;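 also: 100% = response of the positive control SU9516; nearly all actives have a fitted effect of over 60% in size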
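Alpha7betagal+/- myoblasts (passage 13) were plated 16-24 hr, then exposed to compounds (1:260 dilution of DMSO stock) for 48 hours at 37C. After MPER lysis, β-galactosidase reporter activity was read as FDG fluorescence (ex 480/em 540) after 30 minutes.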
SW480 rerep: DNA re-replication induction in SW480 cells; SW480 DNA re-replication, Hoechst DNA content imaging, 48 h; Potency, µM (series often up to 46.1 µM), inactives show at the top dose re-replication activation, actives largely listed as activators; hit rate 1.8% among 340,000; AID 624297; also: % of control where 0% means no effect; nearly all actives have a fitted effect of over 55% in size
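First, 250 cells per well were seeded. Next, compound or vehicle (23 nL) was pinned in, plates sat 48 hr at 37 C. Finally Hoechst was added for 40 min before fluorescence scanning.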
A-T KAP1 phos: potential ataxia-telangiectasia treatment; F2112 A-T fibroblasts, KAP-1 phosphorylation AlphaLISA; neocarzinostatin DNA damage 30 min before lysis; Potency, µM (titrated, usually from 57.5 µM), without a hit: at the highest dose activation, most hits filed as activators; hit rate 0.19% among 320,000; AID 485349; also: % of control where 0% means no effect; nearly all actives have a fitted effect of over 45% in size
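ATM-like activity read as KAP-1 phosphorylation via AlphaLISA donor/acceptor antibody pairs after lysis and 6 hr at 25C. Cells were ATM-null patient fibroblasts (F2112, hTERT), dosed 60 min, then exposed to the DSB inducer NCS for 30 min.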
MCF10A rereplic: induces DNA re-replication in MCF 10a normal breast cells | hit rate 2.9% among 350,000 | AID 624296 | Potency, µM (series often up to 46.1 µM), inactives show top-dose activity, positive = re-replication, actives largely listed as activators | MCF 10A DNA re-replication, Hoechst nuclear intensity, 48 h; also: % of control where 0% means no effect; nearly all actives have a fitted effect of over 50% in size
* marks the source's active call; other numbers are inactive results; ! = not confirmed by another sample; [ ] = remark or other dose. Calls follow the shape of the dose curve; as a rule, active = well fitted activation curve with a large enough effect; inconclusive = small, poorly fitted or top-dose-only effect; inactive = no such curve, though single readings can be large or run the other way. Potency is read from the fitted curve at half-maximal effect.

What do the screens show for `CN1CCN(Cc2c(O)ccc3cc(-c4ccccn4)c(=O)oc23)CC1`?
Mito fusion act: 0%; Integrin act MD: 3%; SW480 rerep: 9.2µM*; A-T KAP1 phos: 8%; MCF10A rereplic: 23µM*

Results for COC(=O)C1=C(C)NC(C)=C(C(=O)OCCN(C)Cc2ccccc2)C1c1cccc([N+](=O)[O-])c1 (stereo not given) ?
Mito fusion act: inconclusive; SW480 rerep: inconclusive; A-T KAP1 phos: -10%; MCF10A rereplic: inconclusive

How did Nc1nc(SCc2ccc([N+](=O)[O-])cc2)c2ncn([C@@H]3O[C@H](CO)[C@@H](O)[C@H]3O)c2n1 do in these assays?
Mito fusion act: -9%

What do the screens show for `COc1ccc(/C=C2\SC(=O)N(CC(=O)Nc3cccc(C)c3)C2=O)cc1O`?
Mito fusion act: 4%; Integrin act MD: -1%; SW480 rerep: inconclusive; A-T KAP1 phos: 14%; MCF10A rereplic: 21µM*

Results for CCOc1ccc(OCCC(=O)OCC(=O)N2CCN(S(=O)(=O)c3ccc(C)cc3)CC2)cc1 ?
Mito fusion act: -1%; Integrin act MD: 13%; SW480 rerep: 11%; A-T KAP1 phos: -9%; MCF10A rereplic: inconclusive

Results for Cn1cc(C(=O)c2ccc(Cl)cc2Cl)cc1C(=O)N/N=C(\N)COc1ccc(Cl)cc1 ?
Mito fusion act: 0%; Integrin act MD: -61%; SW480 rerep: inconclusive; A-T KAP1 phos: -6%; MCF10A rereplic: 9%

How did Cc1c(NS(=O)(=O)c2cc(C(=O)OCC(=O)c3ccccc3F)ccc2Cl)c(=O)n(-c2ccccc2)n1C do in these assays?
Integrin act MD: 1%

What do the screens show for `COc1ccc(OC)c(NC(=O)CN2CCC(C(=O)c3ccc(C)cc3)CC2)c1`?
Mito fusion act: 25%; Integrin act MD: 3%[7.66 µM]; SW480 rerep: 3%; A-T KAP1 phos: -3%; MCF10A rereplic: 18µM*

What do the screens show for `C=CCC(CC=C)(NC(=O)c1ccccc1C(=O)O)c1ccccc1`?
Mito fusion act: 0%; Integrin act MD: inconclusive; SW480 rerep: -2%; A-T KAP1 phos: -3%; MCF10A rereplic: -5%

What do the screens show for `N#CC1C(=N)Cc2ccccc2-c2ccccc21` (stereo not given)?
Integrin act MD: -10%; SW480 rerep: 16µM*; MCF10A rereplic: inconclusive

Results for Cc1cccc(C(=O)OCCN2CCOCC2)c1 ?
Mito fusion act: 2%; Integrin act MD: -21%; SW480 rerep: -3%; A-T KAP1 phos: 11%; MCF10A rereplic: inconclusive

Results for Cc1cc(NCC2CCCCC2)nc2ccccc12 ?
Mito fusion act: -23%; Integrin act MD: -45%; SW480 rerep: 14%; A-T KAP1 phos: 5%; MCF10A rereplic: 26µM*

Results for O=C(NCCN1CCN(c2ccccc2)CC1)c1ccc(NC(=O)C2CCCO2)cc1 (stereo not given) ?
Mito fusion act: -5%; Integrin act MD: 0%; SW480 rerep: -4%; A-T KAP1 phos: 4%; MCF10A rereplic: 3%

What do the screens show for `CC(SCc1ccc(C(=O)O)o1)c1ccc(C(=O)O)o1` (stereo not given)?
Mito fusion act: 3%; Integrin act MD: 8%; SW480 rerep: -7%; A-T KAP1 phos: -16%; MCF10A rereplic: -4%

What do the screens show for `O=C(Nc1cccc(Cl)c1)c1ccc(F)c(S(=O)(=O)N2CCN(c3ccccn3)CC2)c1`?
Mito fusion act: 12%; Integrin act MD: -7%; SW480 rerep: 0%; A-T KAP1 phos: 12%; MCF10A rereplic: 23µM*!

What do the screens show for `O=c1cc(-c2ccccc2)nc2c(-c3ccccc3)c(C(F)(F)F)[nH]n12`?
Mito fusion act: 1%; Integrin act MD: 6%; SW480 rerep: inconclusive; A-T KAP1 phos: 8%; MCF10A rereplic: 8.2µM*

Results for COCCOC(=O)C1=C(C)NC(=S)NC1/C=C/c1ccccc1 (stereo not given) ?
Mito fusion act: 1%; Integrin act MD: -28%; SW480 rerep: 1%; A-T KAP1 phos: -5%; MCF10A rereplic: -2%

Results for Nc1c(C(=O)c2ccc(Cl)cc2)sc2c1c(=O)[nH]c(=O)n2-c1ccccc1 ?
Mito fusion act: 11%; Integrin act MD: 11%; SW480 rerep: -4%; A-T KAP1 phos: 4%; MCF10A rereplic: inconclusive

Results for COc1ccc(S(=O)(=O)NC2(C(F)(F)F)N=C(c3ccccc3)NC2=O)cc1 (stereo not given) ?
Mito fusion act: -1%; Integrin act MD: 20%; SW480 rerep: 4%; A-T KAP1 phos: -5%; MCF10A rereplic: inconclusive

Results for O=C(N/N=C(\CC(=O)c1cccs1)C(F)(F)F)c1ccncc1 ?
Mito fusion act: 12%; Integrin act MD: 20%; SW480 rerep: 7.3µM*; A-T KAP1 phos: -10%; MCF10A rereplic: inconclusive

What do the screens show for `Cc1ccc(NCCCn2cnc(C(=O)Nc3ccc(C)c(C)c3)n2)cc1C`?
Integrin act MD: -6%; SW480 rerep: -7%; MCF10A rereplic: -1%

Results for CCOc1ccccc1Nc1nnc(SCC(=O)Nc2nc(-c3ccc(OC)cc3)cs2)s1 ?
Mito fusion act: 3%; Integrin act MD: 5%; SW480 rerep: 0%; A-T KAP1 phos: 3%; MCF10A rereplic: 0%

How did CC(Sc1nnc(CN2CCCC2)n1Cc1ccccc1)C(=O)Nc1ccc(F)cc1 (stereo not given) do in these assays?
Mito fusion act: 1%; Integrin act MD: inconclusive; SW480 rerep: -1%; A-T KAP1 phos: -22%; MCF10A rereplic: inconclusive

How did O=C(NC(=S)Nc1ccccc1C(F)(F)F)c1ccccc1F do in these assays?
Mito fusion act: 4%; Integrin act MD: -1%; SW480 rerep: -3%; A-T KAP1 phos: 2%; MCF10A rereplic: 10µM*

How did O=c1oc2c(CN3CCCCCC3)c(O)ccc2cc1-c1nc2ccccc2[nH]1 do in these assays?
Mito fusion act: 5%; A-T KAP1 phos: 16µM*

Results for CCC[C@@H](CN1CCC[C@H]1CN1C(N)=NC[C@@H]1Cc1ccccc1)N1C[C@@H]([C@H](C)CC)N(CCCC2CCCC2)C1=N ?
Integrin act MD: -31%; SW480 rerep: inconclusive; A-T KAP1 phos: -13%; MCF10A rereplic: 18µM*

What do the screens show for `CN(C)CCN1C(=O)c2cccc3cc([N+](=O)[O-])cc(c23)C1=O`?
Integrin act MD: -55%; SW480 rerep: 1.5µM*; MCF10A rereplic: inconclusive

Results for CCCCc1cc(=O)oc2cc(OCc3cc(OC)c(OC)c(OC)c3)c(Cl)cc12 ?
Mito fusion act: -4%; Integrin act MD: -17%; SW480 rerep: 27%; A-T KAP1 phos: -14%; MCF10A rereplic: 10µM*
